High-throughput results (PubChem)
SRC1 inh = SRC1 coactivator transcriptional activity inhibitors, primary screen, cell-based, luminescence | inhibition, % at 3.6 µM | HEK293 GAL4-SRC1 luciferase reporter | Nuclear receptor coactivator 1 (Homo sapiens), Q15788 | actives 0.12% (n = 360,000);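 active means inhibition above the campaign mean plus 3 SD, with each screening campaign given its own cutoff, cut at about 60% in these data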
SRC2 inh = inhibition of GAL4-SRC2 driven luciferase reporter, primary screen, SRC2 inhibitor project, cell-based, luminescence; inhibition, % at 9 µM; Nuclear receptor coactivator 2 (Homo sapiens), Q15596; AID 651957, 2012; actives 0.17% (n = 370,000); HEK293 GAL4-SRC2 luciferase reporter;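 active means inhibition above the mean inhibition of all tested compounds plus 3 SD, set per campaign, cut at about 52% in these data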
LRH-1 inv ag = LRH-1 (NR5A2) inverse agonists, primary screen, cell-based, luminescence, HEK293T, StAR-luciferase reporter; LRH-1 transfected, 24 h; inhibition, % at 3.6 µM; actives 0.13% (n = 360,000);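 active means inhibition above the mean inhibition of all tested compounds plus 3 SD, cut at about 73% in these data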
Target sequence (O00482 whole entry, looked up): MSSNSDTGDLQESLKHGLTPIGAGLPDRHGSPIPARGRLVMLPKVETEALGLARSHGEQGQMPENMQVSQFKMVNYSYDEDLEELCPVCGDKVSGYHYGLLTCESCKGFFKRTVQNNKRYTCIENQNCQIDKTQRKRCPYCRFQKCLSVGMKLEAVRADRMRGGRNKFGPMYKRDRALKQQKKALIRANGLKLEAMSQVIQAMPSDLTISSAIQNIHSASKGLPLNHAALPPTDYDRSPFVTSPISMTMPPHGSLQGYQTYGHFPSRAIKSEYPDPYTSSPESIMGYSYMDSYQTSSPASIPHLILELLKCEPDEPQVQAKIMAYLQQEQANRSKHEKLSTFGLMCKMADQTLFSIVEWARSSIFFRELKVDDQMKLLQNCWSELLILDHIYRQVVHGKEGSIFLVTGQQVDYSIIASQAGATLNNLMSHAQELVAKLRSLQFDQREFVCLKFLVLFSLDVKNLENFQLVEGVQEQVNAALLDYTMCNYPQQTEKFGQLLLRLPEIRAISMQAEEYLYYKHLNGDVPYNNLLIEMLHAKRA
EBV LMP1 NFkB = EBV LMP1-driven NF-kappaB luciferase reporter inhibitors, primary screen, cell-based, luminescence, single point | LMP1-induced NF-kappaB luciferase reporter cells | inhibition, % at 12.5 µM | actives 0.69% (n = 350,000); in the data active means inhibition above about 41%
SRC3 inh = SRC3 coactivator transcriptional activity inhibitors, primary screen, cell-based, luminescence; HEK293 GAL4-SRC3 luciferase reporter; inhibition, % at 3.6 µM; actives 0.17% (n = 360,000);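 active means inhibition above a per-campaign cutoff, the mean of all compounds plus 3 SD, cut at about 60% in these data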;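 further: higher means less SRC3-driven luciferase light from the GAL4 reporter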
Of the large screens only hits and unclear results are named; the others gave an inactive call; ! = a repeat was not active. Compounds with a hit are over-represented: about 0.78% of the library has one in this group of screens.

c1c2c(cc3sc(N4CCOCC4)nc13)OCCO2	EBV LMP1 NFkB 62
Cn1nnnc1SCC(=O)N1CCN(S(=O)(=O)c2ccc(Cl)cc2)CC1	none
N#Cc1ccc(/C=C2\CC3(OC(=O)c4ccco4)CCCN2C3)cc1 (configuration not stated)	none (no result: SRC1 inh, LRH-1 inv ag, EBV LMP1 NFkB, SRC3 inh)
COc1cccc(/C=N/Nc2ncnc3c2ncn3Cc2ccccc2)c1O	LRH-1 inv ag 91.5, EBV LMP1 NFkB 78.3, SRC3 inh 66.9
N/C(=N\C(=O)OCc1ccccc1)N(Cc1ccccc1)C(C#CC1=CCCCC1)Cc1ccccc1 (configuration not stated)	none (no result: SRC1 inh, LRH-1 inv ag, EBV LMP1 NFkB, SRC3 inh)
COc1ccc(C(=O)c2ccc(CC(=O)O)s2)cc1	SRC2 inh 52
O=C(NC1CCCCC1)c1n[nH]c2c1CCCCC2	SRC2 inh 57, EBV LMP1 NFkB 54
O=c1c2cnn(-c3ccccc3)c2nc(-c2cccs2)n1-c1ccc(Cl)cc1	EBV LMP1 NFkB 43.9
CN1OC[C@@H]2CN[C@H](c3ccc(-c4cc5ccccc5o4)cc3)C[C@@H]21	SRC1 inh 87, LRH-1 inv ag 91, EBV LMP1 NFkB 80, SRC3 inh 87 (no result: SRC2 inh)
Clc1ccc(-n2ncc3c(N4CCCCCC4)ncnc32)cc1	SRC1 inh 81, SRC2 inh 70, LRH-1 inv ag 79, EBV LMP1 NFkB 41, SRC3 inh 80
COC(=O)c1cn(NC(=O)c2cc([N+](=O)[O-])ccc2F)c(=O)c2ccccc12	SRC1 inh 70, SRC2 inh 59, LRH-1 inv ag 76, EBV LMP1 NFkB 86, SRC3 inh 78
CCOC(=O)[C@]12CCCCC/C=C\1N(Cc1ccc(OC)cc1)C(=O)[C@H]2CC(=O)N1CCN(C(=O)c2ccco2)CC1	none (no result: SRC1 inh, LRH-1 inv ag, EBV LMP1 NFkB, SRC3 inh)
OCc1ccc(-c2nn(Cc3ccccc3)c3ccccc23)o1	EBV LMP1 NFkB 93
O=C(Nc1ncccc1O)c1ccc(OCC2CCCO2)cc1 (configuration not stated)	EBV LMP1 NFkB 76.5
Cc1ccnc(NC(=O)c2ccc(C(=O)c3ccccc3)cc2)c1	EBV LMP1 NFkB 50
Cn1cnnc1SCC(=O)OCN1C(=O)c2ccccc2C1=O	none
COc1cccc2c1C(=O)c1c(O)c3c(c(O)c1C2=O)C[C@](O)(C(C)=O)C[C@H]3O[C@@H]1C[C@@H](N)[C@@H](O)[C@@H](C)O1	LRH-1 inv ag 99, EBV LMP1 NFkB 91
COc1ccc(OC)c(S(=O)(=O)N2CCC(c3cn4ccccc4n3)CC2)c1	none (no result: SRC1 inh, LRH-1 inv ag, EBV LMP1 NFkB, SRC3 inh)
CCN(CC)S(=O)(=O)c1ccc(N/N=C/c2cc(OC)c(OC)cc2OC)nc1	none
CCCn1c(=O)c2c(ncn2C)n(CCC)c1=O	none
CCN(Cc1cn(Cc2ccccc2)nn1)S(=O)(=O)c1ccccc1Br	none (no result: SRC1 inh, LRH-1 inv ag, EBV LMP1 NFkB, SRC3 inh)
O=C(CCC(=O)NNC(=O)Nc1ccc(Cl)cc1)NCc1ccccc1	none (no result: SRC2 inh)
COc1ccc(-c2cc(-c3nnc4sc(-c5cccs5)nn34)[nH]n2)cc1	none (no result: SRC1 inh, LRH-1 inv ag, EBV LMP1 NFkB, SRC3 inh)
Cc1ccc(NC(=O)c2ccc(OCC3CCCO3)cc2)nc1 (configuration not stated)	none
CN(C)CC(=O)N[C@@H]1C[C@@H]2O[C@@H](CO)CC[C@@H]2O[C@@H]1CCc1ccc(C#Cc2ccccc2)cc1	none (no result: SRC1 inh, LRH-1 inv ag, EBV LMP1 NFkB, SRC3 inh)
COC(=O)c1c(O)ccc(Oc2ccccc2)c1C(=O)OC	EBV LMP1 NFkB 47.2
CCCC(C)NC(C)C(=O)NC1CCCC1 (configuration not stated)	EBV LMP1 NFkB 66
C[C@@]12C(=O)N(Cc3ccccc3)CC(=O)N1[C@H](/C=C/c1ccccc1)[C@@H]1C(=O)N(c3ccccc3)C(=O)[C@@H]12	EBV LMP1 NFkB 82 (no result: SRC1 inh, LRH-1 inv ag, SRC3 inh)
Cc1cc(C(=O)N2CCN(c3ccccc3)CC2)no1	none (no result: SRC2 inh)
O=C(c1cc(-c2ccc(Cl)cc2)nc2ccccc12)N1CCN(c2ncccn2)CC1	none (no result: SRC1 inh, LRH-1 inv ag, EBV LMP1 NFkB, SRC3 inh)
COc1ccc(C2CC(O)(c3ccccc3)Oc3cc(OC)c(OC)c(OC)c32)cc1 (configuration not stated)	none
CC1=CC(=C2C(=O)c3ccccc3C2=O)C=C(C)N1C	none
CCN(Cc1cn(Cc2ccccc2)nn1)S(=O)(=O)c1ccc(N2CCCC2)cc1Br	none (no result: SRC1 inh, LRH-1 inv ag, EBV LMP1 NFkB, SRC3 inh)
CCN(CC)c1ccc2cc(NC(=O)CCC(=O)O)c(=O)oc2c1	SRC2 inh 85
Cc1ccccc1NC(=S)N=Nc1c(O)n(C)c2ccc(S(=O)(=O)N3CCOCC3)cc12	none
